From PubChem
RE007 growth inh = qHTS Assay for Inhibitors of the HIV-1 protein Vpr; 360,000 compounds, 0.21% hits; Potency, µM (highest dose often 92.2 µM), for the others: at the top dose activity change, negative = less growth, most hits filed as inhibitors; AID 651644, 2012; S. pombe RE007 Vpr strain, BacTiter-Glo ATP luminescence, 24 h; active = well fitted falling curve with a large enough effect; inconclusive = small, poorly fitted or top-dose-only effect; inactive = no such curve, though single readings can be large or run the other way; also: nearly all actives have a fitted effect of over 50% in size
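Fission yeast strain RE007, carrying one chromosomally integrated HIV-1 vpr copy, was seeded at OD 0.01 in PMG+AL medium with 23 nL pinned compound. After 24 h at 30 °C and 99% humidity, viability was read by BacTiter-Glo luminescence.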
Sm TGR block = qHTS Assay for the Inhibitors of Schistosoma Mansoni Peroxiredoxins | purified TGR, DTNB reduction, TNB absorbance 405 nm | Potency, µM (top dose mostly 114 µM), without a hit: top-dose activity change, negative = inhibition, usual class: inhibitors | 360,000 compounds, 3% hits | AID 485364, 2010; also: nearly all actives have a fitted effect of over 60% in size
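TGR 20 nM + NADPH 100 uM (dispensed conc.), cpd preinc 15 min RT; start with NADPH (500 uM addition) then DTNB (15 mM addition). Kinetic TNB absorbance, 405 nm filter. Four-parameter Hill fit across titration.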
Giardia FBPA inh = qHTS Assay for Inhibitors of Fructose-1,6-bisphosphate Aldolase from Giardia Lamblia | A8B2U2 | purified Giardia FBPA | Potency, µM (highest dose often 59.6 µM), for the others: at the highest dose activity, negative = inhibition, hits mostly inhibitors | 290,000 compounds, 0.71% hits; also: nearly all actives have a fitted effect of over 55% in size
Target sequence (A8B2U2 whole entry, looked up): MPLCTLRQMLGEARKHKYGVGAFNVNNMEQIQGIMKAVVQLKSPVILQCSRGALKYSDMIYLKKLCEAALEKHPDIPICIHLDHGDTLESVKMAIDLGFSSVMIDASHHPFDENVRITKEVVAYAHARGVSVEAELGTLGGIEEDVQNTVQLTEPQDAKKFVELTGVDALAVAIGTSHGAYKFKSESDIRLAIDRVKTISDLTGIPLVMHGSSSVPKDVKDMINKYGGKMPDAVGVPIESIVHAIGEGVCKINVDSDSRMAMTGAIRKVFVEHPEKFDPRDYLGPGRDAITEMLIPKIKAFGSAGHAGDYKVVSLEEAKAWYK
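Giardia FBPA (40 nM reagent) was preincubated 10 min at RT with compound (up to 57.5 uM final), then substrate plus GAPDH/TPI/NAD/arsenate coupling system with diaphorase/resazurin was added; resorufin fluorescence (525/598 nm) was read after 20 min.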
LmPK inh = qHTS Assay for Inhibitors of Leishmania Mexicana Pyruvate Kinase (LmPK); 290,000 compounds, 0.37% hits; purified LmPK, Kinase-Glo ATP luminescence, 1 h; Potency, µM (doses to about 57.5 µM), for inactives: top-dose activity change, negative = inhibition, actives largely listed as inhibitors; Q27686
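Purified LmPK (0.1 nM) converted ADP (0.1 mM) to ATP with PEP (0.5 mM) in imidazole buffer pH 7.2 with KCl and MgCl2, 1 h at room temperature. ATP was read by Kinase-Glo luminescence; data normalized to uninhibited and no-enzyme controls.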
TbPYK inhibitor = qHTS of Trypanosoma Brucei Inhibitors; Potency, µM (highest dose often 76.8 µM), without a hit: at the top dose activity, negative = inhibition, usual class: inhibitors; 410,000 compounds, 0.12% hits; AID 624173, 2012; TbPYK enzyme, Kinase-Glo Plus ATP luminescence, 45 min; pyruvate kinase (Trypanosoma brucei), Q57TT1; also: nearly all actives have a fitted effect of over 50% in size
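Glycolytic pyruvate kinase of T. brucei was incubated with substrate, test compound and 130 uM ADP for 45 minutes at room temperature. Luminescent Kinase-Glo Plus signal was measured after 10 minutes.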
* = called active by the depositor; ? = inconclusive; / = not tested or not shown; [ ] = remark or other dose. In the library only some 3.3% were active in any assay of this set; here they are far more common. Unless noted, calls follow the shape of the dose curve; as a rule, active = well fitted curve in the direction sought with a large enough effect; inconclusive = small, poorly fitted or top-dose-only effect, or another doubt; inactive = no such curve, though single readings can be large; an effect the other way counts as inactive or inconclusive. % is scaled to controls: 0 for no effect and ±100 for the full control effect; potency is read from the fitted curve at half-maximal effect.

SMILES | RE007 growth inh | Sm TGR block | Giardia FBPA inh | LmPK inh | TbPYK inhibitor
Cc1[nH]c2ccccc2c1C1C(c2ccccc2)=NN=C(C(C)C)N1O (stereo unspecified) | -9% | 11µM* | -2% | 1% | -5%
CCOC(=O)c1c(S(=O)(=O)NCCCc2ccco2)c(C)n(C)c1C | 1% | 28µM* | 7% | -4% | -9%
CCc1ccc(-c2nc(CN3CCC(C(=O)NCCN(CC)c4ccccc4)CC3)c(C)o2)cc1 | -8% | 5% | 4% | 0% | 0%
CC(C)(C)C1C/C(=C/c2ccccn2)C(=O)/C(=C/c2ccccn2)C1 (stereo unspecified) | -11% | 18µM* | ? | 0% | 6%
COc1ccc(-c2[nH]ncc2CNC(C)c2cn(C)nc2C)c(F)c1 (stereo unspecified) | -11% | 7% | 1% | -5% | 2%
O=C(O)C1C2C=CC(C2)C1C(=O)NC(c1ccccc1)c1ccccc1 (stereo unspecified) | -17% | -10% | 10% | 1% | 11%
CN(C)CCCNC(=O)/C(=C/c1ccc(-c2ccc([N+](=O)[O-])cc2)o1)NC(=O)c1ccccc1 | -6% | 0% | 9% | -2% | 3%
Cc1ccc(-c2nc3ccc(Cl)cn3c2Nc2ccc3c(c2)OCCO3)o1 | / | 28µM* | / | / | -5%
CCn1c(O)c(N=NC(=O)CNC(=O)/C=C/c2ccco2)c2ccccc21 | -2% | 35µM* | 4% | -2% | -19%
COc1ccc([C@H]2C[C@@H](n3cc(C4CC4)nn3)[C@H](O)CN2C(=O)C2CCCCC2)cc1 | -6% | / | / | / | 3%
COc1ccc(S(=O)(=O)N2CCN(C3CCN(Cc4ccccc4)CC3)CC2)cc1 | -6% | 50µM* | 5% | 0% | 0%
CC(C)c1nc(N2CCN(C(=O)c3ccco3)CC2)c2c3c(sc2n1)CCCC3 | 7% | 28µM* | -7% | 1% | 2%
Cn1c(SCC(=O)NC2CC2)nnc1-c1ccccn1 | 1% | 5% | / | -1% | -15%
CC(=O)c1ccc(NC(=O)c2noc3c2CCC3)cc1 | -18% | 40µM* | 1% | 1% | -3%
COc1ccc(NC2=C(Cl)C(=O)N(c3ccccc3)C2=O)c(OC)c1 | ? | 5.6µM* | -21% | -3% | 1%
COc1cc(NC(=S)NC2CC2)c(OC)cc1Cl | 12% | 40µM* | -12% | 3% | -7%
O=C(Cn1c(=O)n(CCCCC(=O)NC2CCCC2)c(=O)c2ccccc21)NCCC1=CCCCC1 | 4% | 26% | 4% | 2% | 0%
C/C=C/C=C\C(=O)Nc1cccc(C2=NOC3(C2)C[C@@H](C(N)=O)N(C(=O)/C(C)=C/C)C3)c1 (stereo partly specified) | -12% | 2.5µM* | -6% | -2% | -17%
COc1ccc(C2/C=C\CN(Cc3ccccc3)CC(=O)N2Cc2ccc(F)cc2)cc1 (stereo unspecified) | / | / | -7% | / | /
O=C(N=C1SC2CS(=O)(=O)CC2N1c1ccc(Br)cc1)C1CCCO1 (stereo unspecified) | -4% | 2% | / | 8% | 1%
C[C@H](NC(=O)[C@@H]1CCC(=O)N1Cc1ccco1)c1ccccc1 | 21% | 50µM* | 5% | 2% | 1%
Cn1cc(Br)c(C(=O)NNC(=O)c2cccc(Br)c2)n1 | -4% | 35µM* | 0% | 0% | 2%
CCC(=O)Nc1sc(Cc2ccccc2)c(C)c1C(N)=O | -5% | 2% | -28% | 4% | -1%
CN(C)c1ccc(CN(CC2CCCO2)C(=O)COc2ccc(Cl)cc2)cc1 (stereo unspecified) | / | 2% | / | / | -19%
Cc1ccc(NC(=O)CN(C)C(=O)Cc2c(Cl)cccc2Cl)cc1 | 7% | -13% | -5% | -4% | 0%
SMILES | RE007 growth inh | Sm TGR block | Giardia FBPA inh | LmPK inh | TbPYK inhibitor
CCC(=O)N1c2ccc(S(=O)(=O)N3CCN(c4cc(C)ccc4C)CC3)cc2CC1C (stereo unspecified) | 0% | -13% | / | 3% | -6%
Oc1ccc(C(c2nnnn2CCc2ccccc2)N2CCN(c3nc4ccccc4s3)CC2)cc1 (stereo unspecified) | -1% | 8.9µM* | -1% | 6% | -2%
Cc1occc1-c1nnc(SCC(=O)c2ccc(Cl)cc2)n1C | -5% | 40µM* | -5% | -2% | -8%
O=C(C1CC1)N1CCN(c2ccc(F)cc2)CC1 | -7% | -17% | 1% | 4% | 3%
CCCOC(=O)c1ccccc1 | / | / | 2% | / | 2%
C/C=C/c1ccc(OCC(=O)Nc2ccc(OC)c(OC)c2)c(OC)c1 | -10% | -5% | 1% | 1% | 1%
